This is a sample that favours compounds with a hit; in the whole collection about 2.3% have one here.
Beta2AR agonist – human beta-2 adrenergic receptor agonism by FAP; P07550; Am2.2-beta2AR cells, FAP receptor internalization, flow cytometry; response, % (concentration not given with the values); actives 0.43% (n = 340,000); AID 504454;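 active = response above a set limit, near 3 SD of response in nonfluorescent compounds, cut at about 42% in these data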
ABHD5 PLIN5 PPI – ABHD5-PLIN5 protein interaction inhibition | actives 0.78% (n = 360,000) | Q00G26+Q8WTS1 | inhibition, % at 4 µM | Split G. princeps luciferase complementation, luminescence, 4 h | AID 602281;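 active = inhibition above the mean inhibition across every tested compound plus 3 SD, cut at about 22% in these data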;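 also: 0% = DMSO only wells and the 100% control is not disclosed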
NTR1 ag – activates human neurotensin receptor 1. AID 493036. P30989. NTR1-U2OS beta-arrestin-GFP spot imaging, agonist mode. activation, % at 20 µM. actives 0.17% (n = 330,000);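 active = activation at or above 40% of the spot to cytoplasm intensity ratio, with at least 20 cells analyzed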;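 also: 0% = DMSO without peptide and 100% = 100 nM NTR1 peptide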
HTR2A ag – agonists of mouse serotonin 5-HT2A receptor (HTR2A) | activation, % at 7.6 µM | actives 0.66% (n = 360,000) | CHO-K1 mHTR2A beta-arrestin complementation, luminescence; percent of 30 µM serotonin response;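 active = activation above a run cutoff, the mean activation of all tested compounds plus 3 SD, cut at about 14% in these data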;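 also: 0% = plate median of compound wells and 100% = 30 µM serotonin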
Granule exo inh – blocks lytic granule exocytosis | TALL-104 LAMP-1 surface exposure, flow cytometry; cells stimulated with thapsigargin and PMA | actives 0.66% (n = 360,000) | AID 651702 | inhibition, % at 10 µM;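 active = inhibition above about 55%, limit read from the data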
* hit, by the source's call; · = not tested or not shown.

SMILES	Beta2AR agonist	ABHD5 PLIN5 PPI	NTR1 ag	HTR2A ag	Granule exo inh
CCc1ccc(CN2CCCC(CNC(=O)c3cccc(OC)c3OC)C2)cc1 (stereo not drawn)	7	1	-1	-2	-1
O=C1CCC(/C=C/c2ccccc2)=NN1Cc1ccccc1Cl	43*	2	5	5	10
COc1ccc(Cc2c(-c3ccco3)nc3ccc(Cl)cn23)c(C)c1	·	27*	·	-1	36
CCn1c(SCC(=O)N/N=C/C(C)=C/c2ccco2)nnc1-c1ccccc1	3	7	-1	2	-8
FC(F)(F)c1cc(Cl)c2nc(-c3ccco3)c(Cc3ccccc3C(F)(F)F)n2c1	·	51*	·	-7	-7
Cc1ccc(S(=O)(=O)/N=C2\C=C(Nc3cccc(C(=O)O)c3)C(=O)c3ccccc32)cc1	31	8	-1	-6	27
CC(NC1CCCC1)c1ccccc1 (stereo not drawn)	-1	-1	2	0	-7
Cc1cccc(NC(=O)CN(CC2CCCO2)C(=O)c2ccc(S(C)(=O)=O)cc2)c1C (stereo not drawn)	-2	2	0	3	-1
COc1cccc2c(O)c(-c3ccccc3)c(=O)[nH]c12	-3	3	0	1	2
CN(CCN1CCOCC1)C(=O)C1CCC(=O)N(Cc2ccc(Cl)cc2)C1 (stereo not drawn)	·	-1	·	5	-12
COc1cc(/C=C(/C#N)C(=O)NC(C)c2ccccc2)cc(OC)c1O (stereo not drawn)	8	14	2	5	-4
COc1ccccc1/C=C1\SC(=S)N(CCC(=O)NCCc2ccc(O)cc2)C1=O	8	6	3	-6	88*
Cn1nc(-c2ccccn2)nc2c(=O)n(C)c(=O)nc1-2	74*	14	0	13	31
S=C(Nc1cc(Cl)cc(Cl)c1)NC1CCN(Cc2ccccc2)CC1	13	3	52*	-8	11
Nc1nc(-c2ccccc2)c(N=Nc2cccc3ccccc23)s1	24	23*	28	-9	5
CCCCCC1C(C(=O)OCC)C(=O)NC1(C(=O)OCC)C(=O)OCC (stereo not drawn)	3	-8	·	-1	95*
COc1cc2c(cc1OC)CN(CCC(C)c1ccc(Cl)cc1)CC2 (stereo not drawn)	4	5	3	-4	65*
O=C(/C=C/c1ccc2c(c1)OCO2)NCCSCc1ccc(Cl)cc1Cl	96*	-7	4	-7	-2
NS(=O)(=O)c1cccc(NC(=O)c2cccc(Oc3ccccc3)c2)c1	-7	-4	1	6	36
CC(C)(NC(=O)c1cc(Cl)c2ccccc2c1O)C(=O)O	1	-5	-1	11	-7
C=CCNC(=O)c1ccccc1NC(=O)c1ccc(Cl)c(S(=O)(=O)Nc2ccccc2)c1	11	11	13	5	16
CCOC(=O)c1c(C)[nH]c(C(=O)COC(=O)/C=C/c2ccc3c(c2)OCO3)c1C	53*	0	-1	-3	-2
C[C@]12CCC(=O)C=C1CCC1C2CC[C@@]2(C)C1CCC21OCCO1 (stereo partly drawn)	3	10	0	3	4
COc1ccc(S(=O)(=O)Nc2nc3c(s2)CCCC3)cc1	-8	8	1	-1	-1
C(=C1/CCCC2=C1Nc1ncnn1C2c1ccccc1)/c1ccccc1 (stereo not drawn)	·	·	73*	·	·
SMILES	Beta2AR agonist	ABHD5 PLIN5 PPI	NTR1 ag	HTR2A ag	Granule exo inh
N#CCC(=O)N/N=C/c1cn(Cc2ccccc2C#N)c2ccccc12	6	-8	-1	4	-10
CCOC(=O)c1c(NC(=O)c2ccccc2N(C)S(=O)(=O)c2ccccc2)sc2c1CCCC2	-3	-3	2	0	0
COc1cccc(Oc2nnnn2-c2ccccc2)c1	-1	-1	-1	0	-5
COc1ccc(OCC(=O)NNc2c3ccccc3nc3ccccc23)cc1	9	4	58*	1	1
CN1CCN(CCCNC(=O)c2ccc(/C=C3/Sc4ccccc4N(Cc4cccc(Cl)c4)C3=O)cc2)CC1	24	21	·	-7	75*
CN(CC(=O)Nc1ccc(F)cc1)C(=O)COC(=O)c1ccc(-c2ccccc2)cc1	8	5	1	-3	-10
COc1ccc(-c2nn(-c3ccccc3)cc2/C=C/C(=O)N2CCN(c3ccccn3)CC2)cc1	55*	1	5	11	-2
COCCNC(=O)[C@@H]1CCCN1C(=O)C1CCN(S(=O)(=O)c2ccc(C)cc2)CC1	3	-7	1	-3	1

High-throughput results (PubChem BioAssay)
